High-throughput results deposited in PubChem by National Center for Advancing Translational Sciences (NCATS).
Compounds with a hit are over-represented: about 15% of the library has one in this group of screens.
TDP1 cell noCPT: qHTS for Inhibitors of human tyrosyl-DNA phosphodiesterase 1 (TDP1): qHTS in cells in absence of CPT; DT40 Tdp1-/- hTDP1 cells, no CPT, ATP luminescence, 48 h; Potency, µM (doses to about 46.2 µM), inactives show at the highest dose activity change, negative = growth inhibition, actives largely listed as inhibitors; 420,000 tested, 15% active; AID 686978, 2013; further: nearly all actives have a fitted effect of over 55% in size
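No-CPT arm: Tdp1-/-;hTDP1 DT40 cells (400/well) plus compounds, incubated ≥48 hr at 37 °C. Readout CellTiter-Glo luminescence.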
DT40 TDP1 CPT: growth inhibition of DT40 Tdp1-/-;hTDP1 cells with camptothecin (screen for TDP1 inhibitors) | chicken DT40 Tdp1-/-;hTDP1 cells + 20 nM CPT, ATP luminescence, 48 h | Potency, µM (highest dose often 46.2 µM), for inactives: top-dose activity change, negative = growth inhibition, usual class: inhibitors | 420,000 tested, 12% active | AID 686979; further: nearly all actives have a fitted effect of over 55% in size
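Chicken DT40 Tdp1-/- cells complemented with human TDP1, 400 cells/well, exposed to compounds plus 20 nM camptothecin for at least 48 h at 37 C; viability read as ATP content by CellTiter-Glo luminescence.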
ALOX12 inh: blocks human arachidonate 12S-lipoxygenase; P18054; purified 12hLO, xylenol orange hydroperoxide absorbance; Potency, µM (highest dose often 108 µM), for the others: at the highest dose activity change, negative = inhibition, usual class: inhibitors; 580,000 tested, 1.1% active
Target sequence (P18054 whole entry, looked up): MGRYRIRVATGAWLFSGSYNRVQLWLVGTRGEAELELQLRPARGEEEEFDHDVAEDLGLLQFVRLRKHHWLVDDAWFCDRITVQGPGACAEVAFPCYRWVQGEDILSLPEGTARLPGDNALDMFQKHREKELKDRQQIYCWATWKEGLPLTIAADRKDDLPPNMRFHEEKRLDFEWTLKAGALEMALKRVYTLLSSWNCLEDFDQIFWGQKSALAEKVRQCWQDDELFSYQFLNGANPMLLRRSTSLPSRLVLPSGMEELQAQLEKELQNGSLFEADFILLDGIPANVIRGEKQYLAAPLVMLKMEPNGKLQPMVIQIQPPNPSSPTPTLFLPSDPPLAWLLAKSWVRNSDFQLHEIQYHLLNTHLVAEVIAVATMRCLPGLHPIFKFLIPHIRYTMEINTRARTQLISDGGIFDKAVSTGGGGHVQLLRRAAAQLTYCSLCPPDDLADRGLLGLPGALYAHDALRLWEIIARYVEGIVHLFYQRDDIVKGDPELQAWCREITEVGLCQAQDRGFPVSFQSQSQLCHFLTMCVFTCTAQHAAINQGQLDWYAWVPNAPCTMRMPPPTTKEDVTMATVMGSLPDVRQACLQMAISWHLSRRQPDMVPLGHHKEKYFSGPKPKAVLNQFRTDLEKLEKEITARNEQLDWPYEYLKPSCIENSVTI
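Purified human 12hLO (150 nM final) in 25 mM Hepes, 0.01% Triton X-100, pH 7.0 was preincubated 15 min at room temperature with compound. Then 40 uM arachidonic acid was added, 30 min. Hydroperoxide was read by Fe-XO absorbance ratio 573/405 nm.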
Gal4-VP16 FLuc: Gal4-VP16 reporter inhibition counter-screen | Potency, µM (doses to about 53.6 µM), inactives show at the top dose activity, negative = inhibition, usual class: inhibitors | Drosophila S2 Gal4-VP16 UAS-luciferase, luminescence, 20 h | 310,000 tested, 3.5% active;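 further: Gal4-VP16 expression switched on by copper sulfate through the metallothionein promoter; nearly all actives have a fitted effect of over 50% in size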
ELG1 DNA repair: blocks ELG1-dependent DNA repair in HEK293T cells | HEK293T ELG1-luciferase reporter, luminescence, 16 h; DNA damage induced by 5-fluorouridine | Potency, µM (highest dose often 46.1 µM), inactives show at the highest dose activity change, negative = inhibition, usual class: inhibitors | 330,000 tested, 2.3% active | AID 504467; further: nearly all actives have a fitted effect of over 55% in size
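Cells (2,000 per well) received 5-fluorouridine plus test compound or DMSO and were incubated 16 hr at 37 °C, 5% CO2. Luciferase activity was read by luminescence 30 min after ONE-Glo addition; signal suppression marked inhibition of damage-induced ELG1 function.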
RORgamma inh: blocks mouse ROR gamma transcriptional activity | 310,000 tested, 5.4% active | Potency, µM (doses to about 53.6 µM), for inactives: at the top dose activity change, negative = inhibition, most hits filed as inhibitors | AID 2551 | P51450 | Drosophila S2 Gal4-RORgamma UAS-luciferase reporter, 20 h; further: nearly all actives have a fitted effect of over 60% in size
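Luminescence from a UAS-regulated Photinus luciferase reporter in stably transfected Drosophila Schneider cells is measured; decreased signal marks ROR gamma inhibition. Fusion expression is induced by 700 uM copper sulfate for 20 hr.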
* hit, by the source's call; ! = repeats disagree; [ ] = dose if it differs, or a comment. The call rests on the fitted dose curve; in most records, active means well fitted curve in the direction sought with a large enough effect; inconclusive means small, poorly fitted or top-dose-only effect, or another doubt; inactive means no such curve, though single readings can be large; an effect the other way counts as inactive or inconclusive. On the % scale 0 is the no-effect control and ±100 the full control effect; potency means the concentration at half of the fitted maximal effect.

`COc1ccccc1NS(=O)(=O)c1cc(NC(=O)c2ccncc2)ccc1N1CCOCC1` gave TDP1 cell noCPT 11.6µM*, DT40 TDP1 CPT 11.6µM*, ALOX12 inh 9.7%, Gal4-VP16 FLuc -3.1%, ELG1 DNA repair 23.8% and RORgamma inh 43.6%.
Screening COc1ccc(-n2c(CN3CCN(c4ccccn4)CC3)nc3ccc([N+](=O)[O-])cc3c2=O)c(OC)c1 returned TDP1 cell noCPT 20.6µM*, DT40 TDP1 CPT inconclusive, ALOX12 inh 53.6%, Gal4-VP16 FLuc -15.5%, ELG1 DNA repair inconclusive and RORgamma inh 9.3%.
Screening CCOC(=O)C1=C(C)N=c2s/c(=C\c3ccc(OCC(=O)O)cc3)c(=O)n2C1c1ccccc1 (centres undefined) returned TDP1 cell noCPT 1.2%, DT40 TDP1 CPT 5.6%, ALOX12 inh inconclusive, Gal4-VP16 FLuc -0.4%, ELG1 DNA repair -21.1% and RORgamma inh -18.5%.
`Cc1ccccc1-c1nc(CN2CCC(C(=O)NCCC3=CCCCC3)CC2)c(C)o1` gave TDP1 cell noCPT 18.4µM*, DT40 TDP1 CPT 18.4µM*, ALOX12 inh -13.6%, Gal4-VP16 FLuc -6.3%, ELG1 DNA repair inconclusive and RORgamma inh 9.8%.
COc1cccc(CN2CCCN(S(=O)(=O)c3ccccc3)CCC(=O)NCC2)n1 was read as ALOX12 inh 35.1%.
For O=C(NCc1ccc(F)cc1Cl)c1noc(-c2ccc3c(c2)OCO3)n1 the results were ALOX12 inh -9.3%.
Screening Cc1cc(C)cc(NC(=O)Cn2c(=O)n(-c3cc(C)cc(C)c3)c(=O)c3oc4ccccc4c32)c1 returned TDP1 cell noCPT inconclusive, DT40 TDP1 CPT inconclusive and ALOX12 inh -17.0%.
For CCCSc1ncc(Cl)c(C(=O)Nc2sc3c(c2C(=O)NCCCOC)CCCC3)n1 the results were TDP1 cell noCPT 11.2µM* and DT40 TDP1 CPT 12.6µM*.
For CCCCC1(Cc2ccc([N+](=O)[O-])cc2)C(=O)N(c2ccccc2)N(c2ccccc2)C1=O the results were TDP1 cell noCPT inconclusive, DT40 TDP1 CPT inconclusive, ALOX12 inh -6.1%, Gal4-VP16 FLuc 7.08µM*, ELG1 DNA repair 1.5% and RORgamma inh inconclusive.
For O=C(CCC[C@@H]1[C@H]2CCCN3CCC[C@@H](CN1C(=O)CCc1ccccc1)[C@@H]23)N1CCOCC1 the results were ALOX12 inh 32.0%.
O=[N+]([O-])c1ccc(/C=C2\CCC(C3=CCCC3)=C2N2CCOCC2)cc1 was read as TDP1 cell noCPT 16.4µM*, DT40 TDP1 CPT inconclusive, ALOX12 inh inconclusive, Gal4-VP16 FLuc 3.98µM*, ELG1 DNA repair inconclusive and RORgamma inh inconclusive.
Screening O=C(c1cccc(F)c1)N1CCC2(CCCN(c3cccc(-c4ccccc4)c3)C2)CC1 returned TDP1 cell noCPT inconclusive, DT40 TDP1 CPT -3.5%, ALOX12 inh 0.0%[57.4 µM], Gal4-VP16 FLuc -9.2% and RORgamma inh 17.7%.
Screening CCc1nc(-c2ccc(OC3CCN(Cc4cc(F)ccc4F)C3)cc2)no1 (centres undefined) returned ALOX12 inh 34.0%.
For CCOc1ccc2nc(SC3CC(=O)N(c4ccc(C)cc4)C3=O)sc2c1 (centres undefined) the results were TDP1 cell noCPT 4.61µM*, DT40 TDP1 CPT 4.61µM*, ALOX12 inh -0.7%, Gal4-VP16 FLuc -17.8%, ELG1 DNA repair inconclusive and RORgamma inh -0.2%.
O=c1c2c3nc4ccccc4nc3n(/N=C/c3ccco3)c2ncn1CCC1=CCCCC1 was read as TDP1 cell noCPT 20.6µM*, DT40 TDP1 CPT 16.4µM*, ALOX12 inh 10.6%, Gal4-VP16 FLuc -0.5%, ELG1 DNA repair inconclusive and RORgamma inh 36.9%.
For Cc1nn(Cc2ccc(Cl)cc2)c(C)c1NC(=O)/C=C/c1cnn(C)c1 the results were TDP1 cell noCPT inconclusive, DT40 TDP1 CPT inconclusive, ALOX12 inh 24.2%, Gal4-VP16 FLuc -18.1%, ELG1 DNA repair -28.7% and RORgamma inh inconclusive.
For Cc1ccc(-c2cc(C(F)F)n3ncc(C(=O)NN4CCCCC4)c3n2)cc1 the results were TDP1 cell noCPT 23.1µM*, DT40 TDP1 CPT 20.6µM*, ALOX12 inh -2.8%, Gal4-VP16 FLuc -6.8%[10 µM], ELG1 DNA repair inconclusive and RORgamma inh -11.3%.
Screening CC(=O)Nc1ccc(-c2csc(NCCc3ccccc3)n2)cc1 returned TDP1 cell noCPT inconclusive, DT40 TDP1 CPT inconclusive, ALOX12 inh -11.2%, Gal4-VP16 FLuc -29.2%, ELG1 DNA repair inconclusive and RORgamma inh inconclusive.
CCCNC(=O)CCc1ccc(C#N)cc1 was read as ALOX12 inh 1.7%.
`COc1cc(C(CC(=O)N2CCOCC2)c2c(OC)cc(OC)c3ccc(=O)oc23)cc(OC)c1OC` (centres undefined) gave TDP1 cell noCPT -1.2%, DT40 TDP1 CPT 6.3%, ALOX12 inh -6.0%, Gal4-VP16 FLuc 5.0%, ELG1 DNA repair inconclusive and RORgamma inh -1.8%.
For N#Cc1ccc(N2CCC(C(=O)NC(c3ccc(F)cc3)C3CCCC3)CC2)nc1 (centres undefined) the results were ALOX12 inh -22.1%.
For COC(=O)c1ccccc1OCCCOc1ccc(C=O)cc1OC the results were TDP1 cell noCPT inconclusive, DT40 TDP1 CPT inconclusive, ALOX12 inh -0.6%, Gal4-VP16 FLuc 10µM*, ELG1 DNA repair inconclusive and RORgamma inh 8.91µM*.
`CC(/C=C/C=C/c1ccccc1)=N/NC(=O)c1ccc2c(c1)OCCO2` gave TDP1 cell noCPT -24.6%, DT40 TDP1 CPT -5.7%, ALOX12 inh 168.4%, Gal4-VP16 FLuc 8.0%, ELG1 DNA repair 29.1% and RORgamma inh -19.2%.
Screening Cn1nc(-c2ccccc2)c(/C=N/O)c1Cl returned TDP1 cell noCPT 3.2%, DT40 TDP1 CPT -10.6%, ALOX12 inh -2.5%, Gal4-VP16 FLuc 7.9%, ELG1 DNA repair -9.1% and RORgamma inh 12.0%.
Screening Cc1ccc(-c2nc3ccc(Br)cn3c2CC(C)(C)C)cc1 returned TDP1 cell noCPT 11.6µM*, DT40 TDP1 CPT inconclusive and ALOX12 inh inconclusive.
`CC1Cc2nc(SCC(=O)NCc3ccccc3)n(Cc3ccccc3)c(=O)c2S1` (centres undefined) gave TDP1 cell noCPT inconclusive, DT40 TDP1 CPT inconclusive, ALOX12 inh 14.4%[57.4 µM], Gal4-VP16 FLuc -12.6%, ELG1 DNA repair 12.3% and RORgamma inh 42.8%.
`CCC(Sc1nc2ccc(N)cc2s1)C(=O)Nc1nccs1` (centres undefined) gave TDP1 cell noCPT -28.7%, DT40 TDP1 CPT inconclusive, ALOX12 inh inconclusive, Gal4-VP16 FLuc -0.4%, ELG1 DNA repair inconclusive and RORgamma inh 26.9%.
`CCOc1cc(NC(=O)C2CCCCC2)c(OCC)cc1NC(=O)c1ccccn1` gave TDP1 cell noCPT 1.64µM*, DT40 TDP1 CPT 3.66µM*, ALOX12 inh 2.8%, Gal4-VP16 FLuc 1.8%, ELG1 DNA repair inconclusive and RORgamma inh 19.1%.
For COc1ccc(NC(=O)CN(c2ccccc2F)S(=O)(=O)c2ccc(C)cc2)c(OC)c1 the results were TDP1 cell noCPT 14.6µM*, DT40 TDP1 CPT 16.4µM*, ALOX12 inh inconclusive, Gal4-VP16 FLuc -10.1%, ELG1 DNA repair inconclusive and RORgamma inh 3.4%.
`OCc1cccc(Nc2ncnc3sccc23)c1` gave ALOX12 inh 4.4%.
